Screens deposited in PubChem by several laboratories.
Most compounds without a hit are left out; they make up all but 1.3% or so of the library.
GALR2 blocker = antagonists of human galanin receptor 2 (GALR2). O43603. GALR2-expressing cells, antagonist mode. inhibition, % at 4 µM. hit rate 0.39% among 140,000. AID 828; in the data active = inhibition above about 27%;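 note: cells stimulated with galanin 1-16 at roughly its EC80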
Target sequence (O43603 whole entry, looked up): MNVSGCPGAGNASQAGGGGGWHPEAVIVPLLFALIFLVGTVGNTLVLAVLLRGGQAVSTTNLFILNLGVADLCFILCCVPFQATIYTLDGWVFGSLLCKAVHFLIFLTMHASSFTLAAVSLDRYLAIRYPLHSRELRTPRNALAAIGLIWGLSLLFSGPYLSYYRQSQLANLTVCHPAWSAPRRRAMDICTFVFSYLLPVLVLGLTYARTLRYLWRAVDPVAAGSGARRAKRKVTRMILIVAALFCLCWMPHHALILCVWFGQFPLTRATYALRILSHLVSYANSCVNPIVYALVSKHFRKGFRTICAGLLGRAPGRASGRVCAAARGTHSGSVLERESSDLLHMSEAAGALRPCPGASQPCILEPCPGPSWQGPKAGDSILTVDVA
S1P2 blocker = S1P2 (human) receptor antagonism | O95136 | cell-based S1P2 antagonist assay, inhibition at 5 uM | inhibition, % at 5 µM | hit rate 0.21% among 97,000 | AID 736; in the data active = inhibition above about 45%;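 note: CRE beta-lactamase reporter cells expressing human S1P2 stimulated with S1P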
Target sequence (O95136 whole entry, looked up): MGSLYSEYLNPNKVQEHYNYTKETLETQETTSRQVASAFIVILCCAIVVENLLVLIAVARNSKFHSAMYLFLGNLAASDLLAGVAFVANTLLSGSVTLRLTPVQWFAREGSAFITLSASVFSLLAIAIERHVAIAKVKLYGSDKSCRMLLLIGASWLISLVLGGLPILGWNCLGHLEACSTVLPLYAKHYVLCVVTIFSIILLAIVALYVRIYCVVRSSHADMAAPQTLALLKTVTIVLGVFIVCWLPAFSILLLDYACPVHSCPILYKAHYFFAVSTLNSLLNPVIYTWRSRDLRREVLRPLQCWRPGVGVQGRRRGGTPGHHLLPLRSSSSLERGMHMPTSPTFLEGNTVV
S1P2 agonist = S1P2 (human) receptor agonism. S1P2-expressing cell line, agonist reporter read-out. activation, % at 4.5 µM. hit rate 0.46% among 97,000; in the data active = activation above about 16%
GALR2 agonist = activates the human galanin receptor 2; GALR2-expressing cells, agonist activation read-out; AID 803; activation, % (test concentration not listed); hit rate 0.48% among 140,000; in the data active = activation above about 5%, passing the limit was not always enough
F-actin modifier = modifiers of cytoskeleton assembly; hit rate 0.18% among 91,000; HUVEC TNFa F-actin phalloidin imaging, high content; inhibition, % at 2 µM;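 active = inhibition above the batch mean plus 3 SD and confirmed as a hit by visual image inspection, cut at about 30% in these data, passing the limit was not always enough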
GALR2 ag confirm = confirmation of human galanin receptor 2 (GALR2) agonists; shares compounds with GALR2 agonist; GALR2-expressing cells, agonist activation; activation, % at 5.6 µM; hit rate 10% among 460; in the data active = activation above about 8.4%
BLA activ ctr = activates beta-lactamase reporter in GALR2 agonist counterscreen; shares compounds with GALR2 agonist; CHO NFAT-bla reporter, beta-lactamase FRET activation; activation, % at 5.6 µM; hit rate 10% among 460; AID 865;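 active = activation above the screen-wide mean activation plus 3 SD, cut at about 8% in these data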
Each line names hits and unclear results; the compound was inactive in the other large screens (follow-up assays come after a bar, where shown).

COc1ccc(C2CC(c3ccccc3)=NN2c2ccc(/C=N/NC(=O)c3ccncc3)cc2)cc1 (stereo unspecified)	GALR2 agonist 16.7 | GALR2 ag confirm inactive | BLA activ ctr inactive
CCOc1ccccc1NC(=O)C1=C(C)NC(=S)NC1c1cccs1 (stereo unspecified)	none (no result: S1P2 blocker, S1P2 agonist, F-actin modifier)
COCCOC(=O)c1c(C)n(C)c2ccc(OC(=O)c3ccco3)cc12	GALR2 agonist 85.8 (no result: F-actin modifier) | GALR2 ag confirm inactive | BLA activ ctr inactive
COc1ccc(OCCN2C(=O)NC3(CCc4ccccc4C3)C2=O)cc1 (stereo unspecified)	none (no result: S1P2 blocker, S1P2 agonist, F-actin modifier)
CCOc1cccc(-c2nn(-c3ccccc3)cc2/C=C(/C#N)C(=O)NCCCn2ccnc2)c1	GALR2 agonist 45.6 (no result: S1P2 blocker, S1P2 agonist, F-actin modifier) | GALR2 ag confirm 35.3 | BLA activ ctr 81.6
Cc1cccc(-c2nnn3c2nc(NCCc2ccc(S(N)(=O)=O)cc2)c2ccccc23)c1	none (no result: S1P2 blocker, S1P2 agonist, F-actin modifier)
NS(=O)(=O)c1ccc(CCNc2nc3c(-c4cccc(F)c4)nnn3c3ccccc23)cc1	GALR2 agonist 11.1 (no result: S1P2 blocker, S1P2 agonist, F-actin modifier) | GALR2 ag confirm inactive | BLA activ ctr inactive
NC(CC(=O)OC1CCCCC1)C(=O)OC1CCCCC1 (stereo unspecified)	none | GALR2 ag confirm inactive | BLA activ ctr inactive
Cc1ccc(NC2=C(Cl)C(=O)OC2OC(=O)c2ccco2)cc1 (stereo unspecified)	GALR2 agonist 35 (no result: F-actin modifier) | GALR2 ag confirm inactive | BLA activ ctr inactive
CCCn1c(C)cc(C(=O)COC(=O)c2ccc[nH]c2=O)c1C	none (no result: S1P2 blocker, S1P2 agonist, F-actin modifier)
COc1ccc(NC(=O)c2ccccc2F)cc1Cl	GALR2 agonist 15 | GALR2 ag confirm inactive | BLA activ ctr inactive
Cn1c(=O)c(Nc2ccc(O)cc2)c2c3c(cccc31)C(=O)c1ccccc1-2	none (no result: S1P2 blocker, S1P2 agonist, F-actin modifier)
COc1ccc(C(C#N)N2CCCCCC2)cc1OC (stereo unspecified)	none
COc1ccc(-c2nnc3n2N=C(c2cccc(Br)c2)CS3)cc1OC	GALR2 agonist 9.7 (no result: S1P2 blocker, S1P2 agonist, F-actin modifier) | GALR2 ag confirm inactive | BLA activ ctr inactive
O=C(Nc1ccncc1)c1ccc2c(c1)C(=O)N(C1CCCCC1)C2=O	GALR2 agonist 35.7 (no result: F-actin modifier) | GALR2 ag confirm inactive | BLA activ ctr inactive
O=C(O)c1c[nH]ccc1=O	GALR2 agonist 11.7 | GALR2 ag confirm inactive | BLA activ ctr inactive
CC(/C=C(\NC(=O)c1ccccc1)C(=O)N=Nc1c(O)[nH]c2ccc(C)cc12)=C\c1ccccc1	none
Cc1nc(NC(=O)/C=C/c2ccc(C(C)(C)C)cc2)sc1C(=O)N(C)C	none (no result: S1P2 blocker, S1P2 agonist, F-actin modifier)
Cc1nc2cc3nc(C)sc3cc2s1	none (no result: S1P2 blocker, S1P2 agonist, F-actin modifier)
O=C(/C=C/c1ccc(Cl)c([N+](=O)[O-])c1)Nc1cccc(NC(=O)c2ccco2)c1	none (no result: S1P2 blocker, S1P2 agonist, F-actin modifier)
Nc1cccc(-n2nnnc2CN2CCOCC2)c1	none (no result: S1P2 blocker, S1P2 agonist, F-actin modifier)
COC(=O)C1=CNC=C(C(=O)OC)C1c1ccccc1Cl	none | GALR2 ag confirm inactive | BLA activ ctr inactive
COc1ccc2ccccc2c1/C=N/NC(=O)c1sc(N)c(C#N)c1C	GALR2 agonist 12 (no result: S1P2 blocker, S1P2 agonist, F-actin modifier) | GALR2 ag confirm inactive | BLA activ ctr inactive
COc1ccc(C2CC(c3cccs3)=NN2C(=O)c2ccc(Br)o2)cc1 (stereo unspecified)	none (no result: S1P2 blocker, S1P2 agonist, F-actin modifier)
CCOC(=O)N1CCN(S(=O)(=O)c2c(C)cc(C)cc2C)CC1	none
CS(=O)(=O)CCC(C(=O)OCC(=O)c1ccc(Cl)cc1)N1C(=O)c2ccccc2C1=O (stereo unspecified)	none (no result: S1P2 blocker, S1P2 agonist, F-actin modifier)
S=C1NC(c2ccccc2)N2C(=S)NC(c3ccccc3)N12 (stereo unspecified)	GALR2 agonist 12.3 (no result: F-actin modifier) | GALR2 ag confirm inactive | BLA activ ctr inactive
COc1ccc(/C=N/NC(=O)c2ccc(O)cc2O)cc1CSc1ccccn1	none (no result: S1P2 blocker, S1P2 agonist, F-actin modifier)
CCOc1cc(N2CCOCC2)c(OCC)cc1NC(=O)COc1ccc2ccc(=O)oc2c1	none (no result: S1P2 blocker, S1P2 agonist, F-actin modifier)
Fc1ccc(NCc2cccnc2)cc1	GALR2 agonist 36.4 | GALR2 ag confirm inactive | BLA activ ctr inactive
COC(=O)c1ccc(-n2nnnc2SC)cc1	GALR2 agonist 15.0 | GALR2 ag confirm inactive | BLA activ ctr inactive
O=C(Nc1cccc(O)c1)C(Cc1ccccc1)N1C(=O)c2cccc3cccc(c23)C1=O (stereo unspecified)	GALR2 agonist 10 (no result: S1P2 blocker, S1P2 agonist, F-actin modifier) | GALR2 ag confirm inactive | BLA activ ctr inactive
Cc1cccc(N2CCN(C(=O)CCCSc3nc4ccccc4[nH]3)CC2)c1C	none
Cc1ccsc1/C=N/n1c(COc2ccccc2)n[nH]c1=S	none (no result: S1P2 blocker, S1P2 agonist, F-actin modifier)
O=C(CCSCCc1ccccn1)Nc1ccc(Cl)cn1	none | GALR2 ag confirm inactive | BLA activ ctr inactive
C#CCNc1cc(C)nc2ncnn12	GALR2 agonist 12.6 | GALR2 ag confirm inactive | BLA activ ctr inactive
COc1cc2nc(/C=C/c3cc(OC)c(OC)c(OC)c3)sc2cc1SC	GALR2 agonist 14 (no result: S1P2 blocker, S1P2 agonist, F-actin modifier) | GALR2 ag confirm inactive | BLA activ ctr 9.0
O=C(Nc1nnc(CCS(=O)(=O)c2ccc3ccccc3c2)s1)c1ccc([N+](=O)[O-])cc1	none (no result: S1P2 blocker, S1P2 agonist, F-actin modifier)
COC(=O)/C=C1\OC(c2ccccc2)=CC1=O	none (no result: S1P2 blocker, S1P2 agonist, F-actin modifier)
CCc1ccccc1NCC(=O)Nc1ccc(Cl)c(C(F)(F)F)c1	none (no result: S1P2 blocker, S1P2 agonist, F-actin modifier)
CCOC(=O)n1n[n+]([O-])c2ccccc21	none (no result: S1P2 blocker, S1P2 agonist, F-actin modifier)
COC(=O)c1sccc1NC(=O)CN(C)NS(=O)(=O)c1ccc(F)cc1	none | GALR2 ag confirm inactive | BLA activ ctr inactive
Cn1c(=O)c(C(=O)CN2CCOCC2)c(N)n(Cc2ccccc2)c1=O	none
CCOC(=O)C1=C(C)N=C2SC(C(=O)OC)=CC(=O)N2C1c1ccc(F)cc1 (stereo unspecified)	none | GALR2 ag confirm inactive | BLA activ ctr inactive
COc1ccc(N(CC(=O)NCc2cccs2)S(=O)(=O)c2c(C)nn(C)c2C)cc1	GALR2 agonist 17.2 | GALR2 ag confirm inactive | BLA activ ctr inactive
Cc1cccc(S(=O)(=O)c2c(N)n(/N=C/c3ccco3)c3nc4ccccc4nc23)c1	GALR2 agonist 54 | GALR2 ag confirm inactive | BLA activ ctr inactive
Cc1ccc(/C(N)=N/OC(=O)c2ccco2)cc1	none
CCOC(=O)c1cc(-c2ccc(C)cc2)n(CCC(=O)N2CCN(c3ccccn3)CC2)c1C	none (no result: S1P2 blocker, S1P2 agonist, F-actin modifier)
COC(=O)CCC(=O)Nc1nnc(C(F)(F)F)s1	GALR2 agonist 144 | GALR2 ag confirm inactive | BLA activ ctr inactive
CC(=O)Nc1ccc2[nH]c(C)c(CC=C(Cl)Cl)c(=O)c2c1	GALR2 agonist 14 | GALR2 ag confirm inactive | BLA activ ctr inactive
CCN1C(=O)C(CC(=O)Nc2ccc(OC)cc2)N(Cc2ccco2)C1=S (stereo unspecified)	none (no result: S1P2 blocker, S1P2 agonist, F-actin modifier)
Cc1nnc(SCC(=O)c2cc(C)n(-c3ccc4c(c3)OCO4)c2C)s1	none | GALR2 ag confirm inactive | BLA activ ctr inactive
CCCCCCn1c(SCC(=O)c2c(N)n(C)c(=O)n(C)c2=O)nc2ccccc21	none (no result: F-actin modifier)
COc1ccc(N2C(=O)CC2(C#N)c2ccc(OCc3ccccc3)cc2)cc1 (stereo unspecified)	none (no result: S1P2 blocker, S1P2 agonist, F-actin modifier)
CCC(C)[C@H](NC(=O)NCCCn1ccnc1)C(=O)OC (stereo partly specified)	none (no result: S1P2 blocker, S1P2 agonist, F-actin modifier)
Cc1cc(C)c(NC(=O)/C(=C/c2ccccc2)c2ccccc2)c(C)c1	none (no result: S1P2 blocker, S1P2 agonist, F-actin modifier)
